Assay results published in PubChem BioAssay (Tox21).
Inconclusive results are not listed. Calls of active or inactive are those of the source. Unless noted, calls follow the shape of the dose curve; as a rule, active = well fitted curve in the direction sought with a large enough effect in the repeat runs; inconclusive = weak or mixed curves; inactive = no such curve, though single readings can be large; an effect the other way counts as inactive or inconclusive.

Assays:
[1] = qHTS assay to identify small molecule antagonists of the estrogen related receptor (ERR) signaling pathway (AID 1224819; also: nearly all actives have a fitted effect of over 50% in size)
Method in brief: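 Compounds dissolved in DMSO were pin-transferred onto ERR cells that had been plated 6 h earlier, and cells were then incubated 18 h at 37 C; signal was luciferase luminescence via One-Glo.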

[2] = qHTS assay to identify small molecule agonists of the estrogen related receptor (ERR) signaling pathway (AID 1224820)
Method in brief: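 After 6 h plating (2,000 cells/well) and 18 h compound treatment at 37 C, ERR cells were lysed with One-Glo and luminescence read after 30 min at room temperature.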

[3] = tested on: estrogen-related receptor alpha (ERRalpha) with PGC-1alpha coactivator, human; assay: qHTS assay to identify small molecule antagonists of the estrogen related receptor signaling pathway with the pleiotropic PPARgamma coactivator (PGC) (AID 1224821; calls by dose curve; also: nearly all actives have a fitted effect of over 50% in size)
Method in brief: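 Luminescence from One-Glo luciferase reagent (30 min, room temperature) measured after 18 h compound treatment at 37 °C. Cells carry the PGC/ERR reporter and were seeded 6 h prior to dosing.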

[4] = qHTS assay to identify small molecule antagonists of the estrogen related receptor signaling pathway with the pleiotropic PPARgamma coactivator (PGC) cell viability counter screen (AID 1224822)
Method in brief: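 Counter screen for cell viability: PGC/ERR cells, 6 h pre-incubation after plating, 17.5 h compound exposure at 37 C, fluorescence from CellTiter-Fluor after 30 min.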

[5] = qHTS assay to identify small molecule agonists of the estrogen related receptor signaling pathway with the pleiotropic PPARgamma coactivator (PGC) (AID 1224823)
Method in brief: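 Luminescence from One-Glo reagent (30 min, room temperature) was read after 18 h compound treatment at 37 C of PGC/ERR cells plated 6 h beforehand; compounds delivered in DMSO by pin tool.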

Measured: Potency
Potency is read from the fitted curve at half-maximal effect.

NCCCCCCCCCCN
inactive: all assays above

Nc1nc2[nH]c(=O)cnc2c(=O)[nH]1
inactive: all assays above

CC1(C)CCC(NC(=O)[C@@H](N)CCC(=O)O)CC1
inactive: all assays above

O=C1c2c(O)cc(O)cc2OC(c2ccc(O)c(O)c2)C1O (stereo not given)
inactive: all assays above

Nc1nc(N)c2nc(CNc3ccc(C(=O)NC(CCC(=O)O)C(=O)O)cc3)cnc2n1 (stereo not given)
active: [1] 0.0438 µM | [3] 0.0619 µM
inactive: all other assays above

CCCCCCCCCC[Si](C)(C)CCC(=O)NC(Cc1ccc(C)cc1)c1ccccc1 (stereo not given)
inactive: all assays above

CC(=O)SCC[N+](C)(C)C
inactive: all assays above

CCCC(CCC)C(=O)OC1CC2CCC(C1)[N+]2(C)C (stereo not given)
inactive: all assays above

O=C(O)C1=CCNCC1
inactive: all assays above

COc1ccccc1N1CCN(CCCCN2C(=O)c3ccccc3C2=O)CC1
inactive: all assays above

OCC1O[C@H]([S-])C(O)[C@@H](O)[C@@H]1O.[Au+] (stereo not given in full)
inactive: [2] | [5]
active: [1] 22 µM | [3] 5.11 µM | [4] 9.08 µM

CCCCCCCCCCCCCCCCCCN(CCCCCCCCCCCCCCCCCC)CCCN(CCO)CCO
inactive: all assays above

NS(=O)(=O)c1ccc(-n2nc(C(F)(F)F)cc2-c2ccc(Cl)cc2)cc1
inactive: all assays above

CCCN(CCc1ccccc1)C1CCc2c(O)cccc2C1 (stereo not given)
inactive: all assays above

O=C(O)c1cc2cc(Cc3cccnc3)ccc2o1
inactive: all assays above

O=C(O)Cc1ccc(O)c(O)c1
inactive: all assays above

O=C(O)C1=CCCN(CCON=C(c2ccccc2)c2ccccc2)C1
inactive: all assays above

CC(C)[C@@H]1CC[C@@H](C)C[C@@H]1P(=O)(c1ccccc1)c1ccccc1
inactive: all assays above

O=c1[nH]c2cc(Cl)ccc2c(O)c1-c1ccc(Oc2ccccc2)cc1
inactive: all assays above

O=C(O)C1CN(CCCP(=O)(O)O)CCN1 (stereo not given)
inactive: all assays above

CN(CC[C@@H](Oc1ccc(C(F)(F)F)cc1)c1ccccc1)CC(=O)O
inactive: all assays above

CC(N)(C(=O)O)c1ccc(C(=O)O)cc1 (stereo not given)
inactive: all assays above

CCCOC(=O)c1c(-c2ccccc2)nc(CC)c(C(=O)SCC)c1CCC
inactive: all assays above

CN1[C@@H](CC(=O)c2ccccc2)CCC[C@H]1C[C@H](O)c1ccccc1
inactive: all assays above

CC(C)(C=O)Cc1cc(C(C)(C)C)c(O)c(C(C)(C)C)c1
inactive: all assays above

NC1CCN(O)C1=O (stereo not given)
inactive: all assays above

CC(C)C[C@H](NC(=O)C1OC1C(=O)O)C(=O)NCCCCN=C(N)N (stereo not given in full)
inactive: all assays above

CCN1/C(=C/C(C)=O)Sc2ccc(OC)cc21
active: [1] 11.9 µM | [3] 5.11 µM
inactive: all other assays above

NC(C(=O)N[C@@H]1C(=O)N2C(C(=O)O)=C(Cl)CS[C@H]12)c1ccccc1 (stereo not given in full)
inactive: all assays above

N=C(N)SCCN
inactive: all assays above

CC(N)(Cc1ccc(O)cc1)C(=O)O (stereo not given)
inactive: all assays above

COc1cc2c(CCNC(C)=O)c[nH]c2cc1Cl
inactive: all assays above

O=c1[nH]ccc2c(O)cccc12
inactive: all assays above

CCN(CC)CCCCNc1ncc2cc(-c3c(Cl)cccc3Cl)c(NC(=O)NC(C)(C)C)nc2n1
active: [1] 2.37 µM | [4] 13.3 µM
inactive: all other assays above

O=C1c2ccccc2C(=O)c2c(NCCc3ccc(O)cc3)ccc(NCCc3ccc(O)cc3)c21
active: [1] 18.1 µM | [4] 11.9 µM
inactive: all other assays above

O=C(/C=C/c1ccc(O)c(O)c1)OCCc1ccccc1
active: [5] 14.4 µM
inactive: all other assays above

Brc1cc2c(cc1[C@H]1Nc3ccccc3[C@H]3C=CC[C@H]31)OCO2
inactive: all assays above

O=c1c2ccccc2nc2n1CCc1c-2[nH]c2ccccc12
active: [2] 2.28 µM | [5] 13.3 µM
inactive: all other assays above

Cn1cc(C(=O)OCC2CCN(CCNS(C)(=O)=O)CC2)c2ccccc21
inactive: all assays above

COc1ccccc1CNCCCCCCNCCCCCCCCNCCCCCCNCc1ccccc1OC
inactive: all assays above

Cc1cccc(-c2[nH]ncc2-c2ccc3ncccc3n2)n1
active: [1] 1.23 µM | [3] 1.44 µM
inactive: all other assays above

CS(=O)(=O)c1ccc(-n2nc(C(F)(F)F)cc2-c2ccc(F)cc2)cc1
inactive: all assays above

CNCCNS(=O)(=O)c1cccc2cnccc12
active: [1] 21.1 µM | [3] 9.08 µM
inactive: all other assays above

CN1CCN(c2nc3cc(C(F)(F)F)ccc3n3cccc23)CC1
inactive: all assays above

CCCCCCCCCCC/C=C\C(C)(C)/C=C\CCCC(=O)O
inactive: all assays above

CN[C@H](CC(=O)O)C(=O)O
inactive: all assays above

CC(=O)O[C@H]1C[C@@H]2CC[C@@H]3[C@H](CC[C@@]4(C)[C@H]3C[C@H]([N+]3(C)CCCCC3)[C@@H]4OC(C)=O)[C@@]2(C)C[C@@H]1[N+]1(C)CCCCC1
inactive: all assays above

OC[C@H]1NC[C@@H](O)[C@@H]1O
inactive: all assays above

O=C(O)c1cc(=O)cc(C(=O)O)[nH]1
inactive: all assays above

NC1(C(=O)O)CCCCC1
inactive: all assays above

COc1cc(CC(=O)O)ccc1O
inactive: all assays above

CN(C)C(=O)/N=N/C(=O)N(C)C
inactive: all assays above

C[N+](C)(C)CC=O
inactive: all assays above

C=CC[C@H](N)C(=O)O
inactive: all assays above

NC[C@H]1O[C@@H](n2cnc3c(N)ncnc32)[C@H](O)[C@@H]1O
inactive: all assays above

COc1cc(C(O)CO)ccc1OS(=O)(=O)O (stereo not given)
inactive: all assays above

CCCCCCC/C=C\CCCCCCCCC(=O)O
inactive: all assays above

NC(=O)c1cc[n+](CC2=C(C(=O)O)N3C(=O)[C@@H](NC(=O)[C@@H](c4ccccc4)S(=O)(=O)[O-])[C@H]3SC2)cc1
inactive: all assays above

C[C@@H]1C(=O)NC2=Nc3cccc(Cl)c3CN21
inactive: all assays above

O=C(O)Cc1c[nH]c2ccc(O)cc12
inactive: all assays above

Nc1cc(Cl)c(NC2=NCCN2)c(Cl)c1
inactive: all assays above

COC(=O)[C@H]1[C@H]2C[C@H]3c4[nH]c5ccccc5c4CCN3C[C@H]2CC[C@@H]1O
inactive: all assays above

NCCCCC(=O)O
inactive: all assays above
